Several values for one entry are separate records, joined by “and”; a condition that tells them apart may be missing. Identical values can stand only once.

The text below walks through data of ChEMBL document CHEMBL1961873, “Compounds: GSK PKIS; Assays: Nanosyn kinase panel” (2012).

Test [1] concerns Epidermal growth factor receptor (Homo sapiens), P00533 [T790M]. Particulars: at 1 µM.
For test [2], the system named is Epidermal growth factor receptor (Homo sapiens), P00533 [L858R,T790M]. Particulars: at 0.1 µM.
The test system is the same in test [3]. Particulars: at 1 µM.
The target of test [4] is Ephrin type-A receptor 2 (Homo sapiens) (UniProt P29317). To be noted: at 0.1 µM.
Test [5] has the same target. To be noted: at 1 µM.
For test [6], the target named is T1, Ephrin type-A receptor 3 (Homo sapiens) (UniProt P29320).
T1 sequence (whole entry): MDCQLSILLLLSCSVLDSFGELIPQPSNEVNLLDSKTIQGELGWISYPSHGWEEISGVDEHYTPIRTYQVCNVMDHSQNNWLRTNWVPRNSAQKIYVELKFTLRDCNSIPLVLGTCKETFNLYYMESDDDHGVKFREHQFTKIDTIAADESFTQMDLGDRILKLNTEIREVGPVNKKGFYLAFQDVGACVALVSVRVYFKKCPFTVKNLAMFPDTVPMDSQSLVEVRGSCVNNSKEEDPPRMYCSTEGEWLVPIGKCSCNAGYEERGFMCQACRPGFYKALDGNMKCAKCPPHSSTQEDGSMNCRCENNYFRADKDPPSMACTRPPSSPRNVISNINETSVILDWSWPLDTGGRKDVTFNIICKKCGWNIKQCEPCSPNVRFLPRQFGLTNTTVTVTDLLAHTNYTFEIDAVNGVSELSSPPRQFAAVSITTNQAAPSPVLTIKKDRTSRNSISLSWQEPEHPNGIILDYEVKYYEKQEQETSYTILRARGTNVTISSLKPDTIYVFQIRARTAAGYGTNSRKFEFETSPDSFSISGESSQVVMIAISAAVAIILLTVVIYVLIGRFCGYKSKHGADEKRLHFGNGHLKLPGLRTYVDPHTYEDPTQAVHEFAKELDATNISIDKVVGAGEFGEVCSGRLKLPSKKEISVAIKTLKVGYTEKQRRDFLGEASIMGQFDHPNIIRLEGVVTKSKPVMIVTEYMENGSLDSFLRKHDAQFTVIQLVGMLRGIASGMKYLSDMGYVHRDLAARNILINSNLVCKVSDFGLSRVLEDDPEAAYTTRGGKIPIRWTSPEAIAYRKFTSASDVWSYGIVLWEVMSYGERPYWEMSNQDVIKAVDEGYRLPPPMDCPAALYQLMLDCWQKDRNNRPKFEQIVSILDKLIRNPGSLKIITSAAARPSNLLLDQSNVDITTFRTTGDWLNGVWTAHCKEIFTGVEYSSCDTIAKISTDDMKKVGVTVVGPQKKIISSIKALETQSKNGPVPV
Particulars: at 0.1 µM.

Test [7] has as its target T1, Ephrin type-A receptor 3 (Homo sapiens). To be noted: at 1 µM.
For test [8], the target named is Ephrin type-A receptor 4 (Homo sapiens) (UniProt P54764). To be noted: at 0.1 µM.
For test [9] the target is unchanged. To be noted: at 1 µM.
Test [10] has as its target T2, Ephrin type-B receptor 2 (Homo sapiens) (UniProt P29323).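 Further: reported as mean inhibition of EPHB2, from the GSK PKIS dataset.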
T2 sequence (whole entry): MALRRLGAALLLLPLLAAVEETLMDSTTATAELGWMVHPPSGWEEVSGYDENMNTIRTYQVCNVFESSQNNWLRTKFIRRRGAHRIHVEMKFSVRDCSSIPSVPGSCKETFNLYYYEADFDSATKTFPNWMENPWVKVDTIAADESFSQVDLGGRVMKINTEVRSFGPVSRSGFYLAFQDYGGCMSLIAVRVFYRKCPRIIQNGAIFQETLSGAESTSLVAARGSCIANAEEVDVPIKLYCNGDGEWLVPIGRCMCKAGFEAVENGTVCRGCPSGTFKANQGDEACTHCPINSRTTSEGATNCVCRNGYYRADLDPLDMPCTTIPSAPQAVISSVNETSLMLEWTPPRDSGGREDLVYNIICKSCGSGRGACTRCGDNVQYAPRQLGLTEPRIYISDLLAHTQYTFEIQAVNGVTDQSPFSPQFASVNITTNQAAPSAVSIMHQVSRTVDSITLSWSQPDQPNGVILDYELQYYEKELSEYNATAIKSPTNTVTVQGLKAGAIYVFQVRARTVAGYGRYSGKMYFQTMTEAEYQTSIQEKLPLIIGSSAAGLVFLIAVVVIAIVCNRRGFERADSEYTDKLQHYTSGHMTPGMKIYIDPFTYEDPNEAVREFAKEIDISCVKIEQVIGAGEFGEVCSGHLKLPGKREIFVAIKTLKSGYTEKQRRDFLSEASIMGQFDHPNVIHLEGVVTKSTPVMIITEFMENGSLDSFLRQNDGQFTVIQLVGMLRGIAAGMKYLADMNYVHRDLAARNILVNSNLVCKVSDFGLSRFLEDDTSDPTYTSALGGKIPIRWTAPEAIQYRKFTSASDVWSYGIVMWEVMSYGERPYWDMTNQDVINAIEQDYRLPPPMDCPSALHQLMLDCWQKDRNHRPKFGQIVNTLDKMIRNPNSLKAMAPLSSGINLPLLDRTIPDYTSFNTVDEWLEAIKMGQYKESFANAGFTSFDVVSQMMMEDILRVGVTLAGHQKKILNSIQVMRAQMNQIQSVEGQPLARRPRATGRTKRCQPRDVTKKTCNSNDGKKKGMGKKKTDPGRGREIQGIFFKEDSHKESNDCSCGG
To be noted: at 0.1 µM.

Sequence of Ephrin type-A receptor 2 (Homo sapiens) (P29317 whole entry): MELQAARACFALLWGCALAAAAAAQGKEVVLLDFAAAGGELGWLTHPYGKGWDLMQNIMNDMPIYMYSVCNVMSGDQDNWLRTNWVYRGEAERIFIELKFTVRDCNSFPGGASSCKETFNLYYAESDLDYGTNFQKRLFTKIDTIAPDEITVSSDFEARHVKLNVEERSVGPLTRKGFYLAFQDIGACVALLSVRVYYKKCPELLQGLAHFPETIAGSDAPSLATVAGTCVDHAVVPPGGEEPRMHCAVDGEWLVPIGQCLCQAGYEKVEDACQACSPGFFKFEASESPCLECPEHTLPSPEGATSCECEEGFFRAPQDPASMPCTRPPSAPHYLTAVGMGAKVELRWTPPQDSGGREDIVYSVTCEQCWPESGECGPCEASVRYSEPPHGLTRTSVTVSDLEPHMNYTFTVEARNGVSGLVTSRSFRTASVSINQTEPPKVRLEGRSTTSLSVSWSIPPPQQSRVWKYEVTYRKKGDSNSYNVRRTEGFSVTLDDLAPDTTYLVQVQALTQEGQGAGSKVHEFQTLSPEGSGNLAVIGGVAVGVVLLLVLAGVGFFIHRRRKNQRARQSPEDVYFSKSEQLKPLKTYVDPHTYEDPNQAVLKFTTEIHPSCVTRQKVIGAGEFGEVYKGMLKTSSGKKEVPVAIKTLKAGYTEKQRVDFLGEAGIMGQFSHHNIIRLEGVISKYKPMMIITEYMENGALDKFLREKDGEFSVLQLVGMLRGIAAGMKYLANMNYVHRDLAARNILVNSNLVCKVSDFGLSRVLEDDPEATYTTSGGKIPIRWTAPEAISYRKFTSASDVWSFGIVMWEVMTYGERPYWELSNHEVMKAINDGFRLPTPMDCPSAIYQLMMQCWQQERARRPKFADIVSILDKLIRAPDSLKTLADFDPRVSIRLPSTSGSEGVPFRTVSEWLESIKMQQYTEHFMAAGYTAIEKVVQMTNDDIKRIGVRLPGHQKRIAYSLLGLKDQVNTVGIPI
Sequence of Epidermal growth factor receptor (Homo sapiens), P00533 [L858R,T790M] (P00533 whole entry T790M/L858R, looked up): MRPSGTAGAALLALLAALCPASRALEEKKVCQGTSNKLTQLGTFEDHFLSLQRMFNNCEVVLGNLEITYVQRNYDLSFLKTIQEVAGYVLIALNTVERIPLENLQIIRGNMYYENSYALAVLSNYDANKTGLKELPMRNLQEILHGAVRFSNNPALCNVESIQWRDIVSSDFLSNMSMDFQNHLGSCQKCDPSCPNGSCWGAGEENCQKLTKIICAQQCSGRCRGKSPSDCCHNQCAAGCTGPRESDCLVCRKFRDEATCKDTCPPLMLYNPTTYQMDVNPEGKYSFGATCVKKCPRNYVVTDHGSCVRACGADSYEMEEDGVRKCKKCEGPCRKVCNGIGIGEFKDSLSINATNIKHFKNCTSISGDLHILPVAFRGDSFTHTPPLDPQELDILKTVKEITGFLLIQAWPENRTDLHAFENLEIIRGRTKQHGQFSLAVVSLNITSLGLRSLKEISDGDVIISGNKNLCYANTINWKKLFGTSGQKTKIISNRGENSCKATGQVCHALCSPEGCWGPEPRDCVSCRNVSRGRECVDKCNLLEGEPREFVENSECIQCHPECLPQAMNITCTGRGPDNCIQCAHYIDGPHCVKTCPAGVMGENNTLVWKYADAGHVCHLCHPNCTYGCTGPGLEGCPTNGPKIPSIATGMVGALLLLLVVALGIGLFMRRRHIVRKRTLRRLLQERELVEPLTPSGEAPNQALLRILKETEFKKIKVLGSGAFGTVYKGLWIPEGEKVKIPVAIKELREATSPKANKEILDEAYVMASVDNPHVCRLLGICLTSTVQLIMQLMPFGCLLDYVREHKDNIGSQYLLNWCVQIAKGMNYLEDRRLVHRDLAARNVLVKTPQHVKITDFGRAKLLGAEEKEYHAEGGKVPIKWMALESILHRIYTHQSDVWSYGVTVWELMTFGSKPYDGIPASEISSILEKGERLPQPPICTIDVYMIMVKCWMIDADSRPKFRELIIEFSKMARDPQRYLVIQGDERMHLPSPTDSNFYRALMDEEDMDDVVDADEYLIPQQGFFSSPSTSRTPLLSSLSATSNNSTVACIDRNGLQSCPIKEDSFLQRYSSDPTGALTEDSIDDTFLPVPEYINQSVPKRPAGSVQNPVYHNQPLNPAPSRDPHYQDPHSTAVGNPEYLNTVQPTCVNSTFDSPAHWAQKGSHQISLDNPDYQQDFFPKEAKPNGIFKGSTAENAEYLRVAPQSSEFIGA
Sequence of Epidermal growth factor receptor (Homo sapiens), P00533 [T790M] (P00533 whole entry T790M): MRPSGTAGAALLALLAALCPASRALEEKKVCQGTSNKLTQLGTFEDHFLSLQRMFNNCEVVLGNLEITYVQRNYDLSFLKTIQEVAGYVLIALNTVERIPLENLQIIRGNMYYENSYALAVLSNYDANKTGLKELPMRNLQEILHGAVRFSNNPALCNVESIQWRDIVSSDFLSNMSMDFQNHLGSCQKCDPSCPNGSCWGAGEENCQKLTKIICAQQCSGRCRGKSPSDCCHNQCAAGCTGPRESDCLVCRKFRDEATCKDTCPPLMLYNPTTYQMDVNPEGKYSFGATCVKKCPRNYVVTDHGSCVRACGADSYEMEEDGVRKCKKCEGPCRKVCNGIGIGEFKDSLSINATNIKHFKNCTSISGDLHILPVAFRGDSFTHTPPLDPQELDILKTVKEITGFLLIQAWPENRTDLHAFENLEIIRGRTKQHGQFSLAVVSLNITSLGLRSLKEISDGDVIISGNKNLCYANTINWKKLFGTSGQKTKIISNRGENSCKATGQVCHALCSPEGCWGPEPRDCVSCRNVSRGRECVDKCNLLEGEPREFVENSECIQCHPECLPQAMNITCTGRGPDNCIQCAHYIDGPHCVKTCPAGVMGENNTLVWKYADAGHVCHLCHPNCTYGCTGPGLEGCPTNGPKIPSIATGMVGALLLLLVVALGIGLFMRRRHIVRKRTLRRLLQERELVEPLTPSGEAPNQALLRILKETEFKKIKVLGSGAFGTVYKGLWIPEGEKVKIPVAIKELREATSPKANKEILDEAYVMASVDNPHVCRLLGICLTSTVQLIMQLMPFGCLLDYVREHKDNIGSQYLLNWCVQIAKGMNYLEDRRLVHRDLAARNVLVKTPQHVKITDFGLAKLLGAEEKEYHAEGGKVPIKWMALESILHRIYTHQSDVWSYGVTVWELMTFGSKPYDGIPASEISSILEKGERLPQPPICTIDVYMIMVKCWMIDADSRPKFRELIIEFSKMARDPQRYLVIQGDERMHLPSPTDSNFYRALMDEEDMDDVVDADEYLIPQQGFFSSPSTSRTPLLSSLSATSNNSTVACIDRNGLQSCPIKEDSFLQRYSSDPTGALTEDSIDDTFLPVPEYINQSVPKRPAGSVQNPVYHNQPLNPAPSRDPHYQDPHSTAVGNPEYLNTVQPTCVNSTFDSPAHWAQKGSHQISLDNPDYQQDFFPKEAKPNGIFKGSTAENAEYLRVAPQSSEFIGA
Sequence of Ephrin type-A receptor 4 (Homo sapiens) (P54764 whole entry): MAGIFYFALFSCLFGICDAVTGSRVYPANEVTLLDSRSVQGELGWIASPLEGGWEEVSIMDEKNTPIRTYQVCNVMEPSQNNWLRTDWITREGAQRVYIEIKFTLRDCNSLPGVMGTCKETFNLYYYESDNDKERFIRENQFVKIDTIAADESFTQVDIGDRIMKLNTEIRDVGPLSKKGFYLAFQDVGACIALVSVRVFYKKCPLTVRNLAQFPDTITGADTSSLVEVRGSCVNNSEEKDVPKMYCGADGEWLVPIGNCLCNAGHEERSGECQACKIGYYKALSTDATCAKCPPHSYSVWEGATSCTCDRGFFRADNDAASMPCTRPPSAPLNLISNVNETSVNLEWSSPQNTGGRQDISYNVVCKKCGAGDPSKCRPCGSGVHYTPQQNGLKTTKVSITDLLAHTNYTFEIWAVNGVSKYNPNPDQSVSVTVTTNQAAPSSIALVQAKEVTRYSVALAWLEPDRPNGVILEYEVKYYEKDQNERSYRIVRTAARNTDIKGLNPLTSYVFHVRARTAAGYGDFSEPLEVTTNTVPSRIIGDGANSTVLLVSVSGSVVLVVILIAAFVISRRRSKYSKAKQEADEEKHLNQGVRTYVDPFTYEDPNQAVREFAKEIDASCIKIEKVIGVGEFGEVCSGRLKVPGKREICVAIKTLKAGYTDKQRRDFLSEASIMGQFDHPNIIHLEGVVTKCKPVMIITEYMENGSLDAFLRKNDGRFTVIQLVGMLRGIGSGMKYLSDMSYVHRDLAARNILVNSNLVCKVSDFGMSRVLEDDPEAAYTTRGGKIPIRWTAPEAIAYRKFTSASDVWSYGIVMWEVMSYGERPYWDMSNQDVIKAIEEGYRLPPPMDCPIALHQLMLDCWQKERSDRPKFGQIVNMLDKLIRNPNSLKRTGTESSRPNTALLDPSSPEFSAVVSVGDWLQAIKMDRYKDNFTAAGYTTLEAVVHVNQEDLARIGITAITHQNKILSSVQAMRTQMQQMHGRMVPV

The term inhibition denotes the relative decrease from the control value, in per cent. Consider `COc1ccccc1-c1cc(/C=C2\C(=O)Nc3ncc(Br)cc32)cc(Br)c1O`, for which the inhibition in test [1] was 1.53%; in test [2], 1.24%; in [3], 4.48%; in [4] it was 1.75%; in test [5] it was 3.18%; in test [6], 4.45%. Besides, the inhibition in test [7] is 5.49%; in [8] it was 9.58%; in [9], 6.4%; in [10], 6.05%.
On to `Cc1nnc(-c2cccc(-c3ccc(C(=O)NCC4CC4)cc3)c2)o1`, for which the inhibition came out at 4.56% in test [1]; 2.93% in test [2]; 3.63% in test [3]; 1.56% in [4]; 0.66% in test [5]; 5.76% in test [6]. Moreover, the inhibition stood at 6.16% in test [7], 11.3% in test [8], 10.8% in test [9] and 11.1% in test [10].
On to `c1ccc(-c2n[nH]cc2-c2ccnc(-c3ccc(OCCn4ccnc4)cc3)c2)nc1`, for which the inhibition in test [1] is 0.85%; in test [2], -0.66%; in test [3], 2.87%; in test [4], -2.85%; in [5] it was -3.04%; in test [6], -1.82%. Moreover, the inhibition is 0.58% in test [7], 0.18% in test [8], 0.69% in [9] and -0.16% in test [10].
Turning to `COc1cc(Nc2ncc(-c3ccccc3)o2)cc(OC)c1`, the inhibition was found to be 1.99% in [1]; 0.93% in [2]; 0.21% in [3]; 2.21% in [4]; 2.39% in [5]; 3.02% in [6]. Besides, the inhibition in test [7] amounted to 8.57%; in [8], 8.98%; in [9], 13.7%; in test [10], 8.98%.
In the case of `Nc1ncnc2occ(-c3ccc(NC(=O)Nc4cc(C(F)(F)F)ccc4F)cc3)c12`, the inhibition in test [1] is -0.24% and 0.54%; in test [2] it was 0.74% and 1.93%; in [3] it was 0.23% and -1.52%; in [4] it was 22.4% and 1.32%; in test [5], 80.5% and 57%; in [7], 43.8% and 25.2%. Further, the inhibition in test [9] was 77.2% and 77.9%; in test [10], 55.4% and 55.7%.
As to `O=C1Nc2ccccc2/C1=C1\CCc2cc(O)ccc21`, the inhibition in test [1] was 2.73%; in test [2], 1.8%; in test [3], 4.76%; in test [4] it was 2.66%; in [5], 2%; in test [6], 6.06%. Moreover, the inhibition was determined as 4.39% in [7], 7.97% in test [8], 3.3% in test [9] and 3.53% in [10].
As to `COc1cc(N2CCN(C(C)C)CC2)ccc1Nc1nc(Nc2cccc3ncccc23)c2cc[nH]c2n1`, the inhibition in test [1] was 10.3%; in test [2] it was 1.03%; in test [3] it was 35.2%; in test [4], -1.62%; in [5] it was -2.47%; in test [6], 0.15%. Besides, the inhibition in [7] worked out at 3.49%; in test [8] it was 0.21%; in test [9], 0.38%; in test [10] it was 5.06%.
In the case of `NS(=O)(=O)c1cccc(N/C=C2\C(=O)Nc3ccccc32)c1`, the inhibition in test [1] was found to be 1.35%; in test [2], 2.94%; in test [3], 5.43%; in [4] it was 0.86%; in test [5], 1.68%; in [6], 3.01%. In addition, the inhibition in [7] is 3.78%; in test [8] it was 7.61%; in test [9], 3.9%; in test [10], 9.06%.
Regarding `O=C(O[C@H]1CN[C@H](C#Cc2cc3ncnc(Nc4ccc5c(cnn5Cc5ccccc5)c4)c3s2)C1)N1CCOCC1`, the inhibition in test [1] is 9.06%; in [2], -5.39%; in test [3], -1.26%; in [4] it was -1.74%; in test [5] it was -2.68%; in test [6] it was -0.31%. Further, the inhibition in test [7] was 0.9%; in test [8] it was -0.59%; in test [9], 1.79%; in test [10] it was -3.66%.
As for `CCS(=O)(=O)c1ccc(OC)c(Nc2ncc(-c3cccc(C(C)=O)c3)o2)c1`, the inhibition in test [1] stood at 4.71%; in test [2], 1.19%; in [3], 7.18%; in [4] it was 3.84%; in [5] it was 2.23%; in test [6], 3.51%. Moreover, the inhibition in [7] came to 6.85%; in test [8], 9.55%; in test [9] it was 16.9%; in test [10], 9.45%.
In the case of `CNC(=O)c1ncccc1Nc1nc(Nc2cc3c(cc2OC)CCCN3C(=O)CN(C)C)nc2[nH]ccc12`, the inhibition in [1] came to 54.4%; in [2], 43.7%; in test [3], 80.5%; in test [4] it was 0.62%; in test [5], 0.22%; in test [6], 5.44%. Also, the inhibition in [7] turned out to be 5.06%; in test [8] it was 7.88%; in test [9], 7.89%; in [10], 8.66%.
Regarding `CN(C)CCNC(=O)Nc1ccc(N(C)c2ccnc(Nc3ccc(CS(C)(=O)=O)cc3)n2)cc1`, the inhibition in test [1] was 1.68%; in test [2] it was 4.53%; in test [3], 6.61%; in test [4], 2.63%; in [5], 1.36%; in [6], 3.79%. Also, the inhibition in test [7] is 4.33%; in test [8], 6.86%; in [9], 6.65%; in test [10], 10.6%.
As for `CC1=C(C(=O)Nc2ccc3[nH]ncc3c2)C(c2ccc(F)cc2)N=C(c2ccc(C(F)(F)F)nc2)N1` (stereo not given), the inhibition was 0.81% in test [1]; 4.44% in [2]; -0.48% in test [3]; -1.16% in [4]; -0.31% in test [5]; 3.49% in [6]. The inhibition in test [7] was 3.54%; in [8] it was 5.75%; in test [9], 6.21%; in test [10], 8.47%.
For the compound `NS(=O)(=O)c1ccc(N/N=C2\C(=O)Nc3ccc(C(=O)NCc4ccncc4)cc32)cc1`, the inhibition in test [1] came out at 5.2%; in [2], 0.1%; in test [3], 2.72%; in [4], 1.72%; in [5], 1.75%; in [6], 4.4%. Besides, the inhibition in test [7] was 3.58%; in test [8], 8.7%; in [9] it was 15%; in test [10] it was 4.03%.
As to `CS(=O)(=O)CCNCc1ccc(-c2ccc3ncnc(Nc4ccc(OCc5ccccc5)cc4)c3c2)o1`, the inhibition in test [1] was 12.4%; in [2], 0.12%; in test [3] it was 4.35%; in test [4] it was 1.77%; in [5], 1.18%; in [6], 5.21%. Further, the inhibition in test [7] is 5.62%; in test [8], 9.98%; in test [9], 11.5%; in [10], 6.07%.
Turning to `CN1CCN(Cc2ccc(-c3cc4ncnc(Nc5ccc(OCc6cccc(F)c6)c(Cl)c5)c4s3)o2)CC1`, the inhibition in [4] is -2.36% and 1.48%; in [5] it was -2.73% and 2.15%; in test [6], 2.75% and 5.84%; in test [7], 2.47% and 3.64%; in test [8] it was 4.95% and 10.4%; in [9], 6.16% and 11.9%. Also, the inhibition in test [10] is 5.13% and 6.55%.
